Laboratory results as given in PubChem BioAssay (NCI).
Compounds without any hit were thinned out: in the full panel of roughly 83,000, 20% have a hit.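 Activity criterion: percent growth below 10, measured after cells in 96-well plates were exposed to a single compound concentration for 48 hours.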 Active and inactive are the calls of the source.

How the values were obtained:
Assay in all cases: NCI-60 one-dose screen, 48 h (100 = growth as untreated, 0 = no growth, -100 = all killed)
Conditions in all cases: 10 µM unless noted
EKVX NSCLC = test system: EKVX NSCLC
SN12C renal = test system: SN12C renal
TK-10 renal = test system: TK-10 renal
CAKI-1 renal = test system: CAKI-1 renal
A498 renal = test system: A498 renal
CCRF-CEM leukemia = test system: CCRF-CEM leukemia
MOLT-4 leukemia = test system: MOLT-4 leukemia
SR leukemia = test system: SR leukemia
RPMI-8226 leukemia = test system: RPMI-8226 leukemia
OVCAR-8 ovarian = test system: OVCAR-8 ovarian
OVCAR-5 ovarian = test system: OVCAR-5 ovarian
OVCAR-4 ovarian = test system: OVCAR-4 ovarian
SK-OV-3 ovarian = test system: SK-OV-3 ovarian
IGROV1 ovarian = test system: IGROV1 ovarian
OVCAR-3 ovarian = test system: OVCAR-3 ovarian
HS 578T breast = test system: HS 578T breast
NCI/ADR-RES ovarian = test system: NCI/ADR-RES ovarian
UO-31 renal = test system: UO-31 renal
ACHN renal = test system: ACHN renal

Measured: growth

N[C@@H]1CCC[C@H]1NCCCCN1C(=O)c2cccc3cccc(c23)C1=O
inactive: EKVX NSCLC 85.6% | SN12C renal 73.7% | TK-10 renal 76.6% | CAKI-1 renal 81.3% | A498 renal 34.8% | CCRF-CEM leukemia 98.4% | MOLT-4 leukemia 30.8% | SR leukemia 18.1% | RPMI-8226 leukemia 77.7% | OVCAR-8 ovarian 45% | OVCAR-5 ovarian 80.9% | OVCAR-4 ovarian 47.2% | SK-OV-3 ovarian 96.9% | IGROV1 ovarian 59.9% | OVCAR-3 ovarian 69.9% | HS 578T breast 71.8% | NCI/ADR-RES ovarian 82.4%

COc1ccc(/C=C2\C=C(c3ccccc3)N(CCc3ccccc3)C2=O)cc1OC
inactive: EKVX NSCLC 56.1% | SN12C renal 53% | CAKI-1 renal 62% | CCRF-CEM leukemia 57.6% | MOLT-4 leukemia 34% | RPMI-8226 leukemia 70.6% | OVCAR-8 ovarian 25.9% | OVCAR-5 ovarian 67.2% | IGROV1 ovarian 49% | OVCAR-3 ovarian 28% | HS 578T breast 13.1% | NCI/ADR-RES ovarian 31.6%
active: UO-31 renal -47.5% | TK-10 renal -3.91% | ACHN renal -32.5% | A498 renal -75.4% | SR leukemia -1.98% | OVCAR-4 ovarian -5.49% | SK-OV-3 ovarian -30.3%

O=C1CSC(c2ccc(O)cc2)N1c1nnc(Cn2cnnc2)o1 (stereo not given)
active: SR leukemia 3.17%
inactive: EKVX NSCLC 99.1% | SN12C renal 85.9% | UO-31 renal 91.9% | TK-10 renal 131% | ACHN renal 108% | CAKI-1 renal 79.4% | A498 renal 99.9% | CCRF-CEM leukemia 49.1% | MOLT-4 leukemia 58.7% | RPMI-8226 leukemia 62% | OVCAR-5 ovarian 96.1% | OVCAR-4 ovarian 88.6% | SK-OV-3 ovarian 112% | IGROV1 ovarian 104% | OVCAR-3 ovarian 15.2% | HS 578T breast 64.7% | NCI/ADR-RES ovarian 92.2%

NC(=O)CC1(O)C=C(Br)C(=O)C(Br)=C1
active: UO-31 renal -53.6% | ACHN renal -59.4% | CAKI-1 renal -10.2% | CCRF-CEM leukemia -45% | MOLT-4 leukemia -53% | RPMI-8226 leukemia -31.3% | OVCAR-3 ovarian -9.94%
inactive: EKVX NSCLC 91.4% | SN12C renal 117% | TK-10 renal 17.1% | OVCAR-8 ovarian 95.9% | OVCAR-5 ovarian 70.2% | OVCAR-4 ovarian 34.7% | SK-OV-3 ovarian 99.1% | IGROV1 ovarian 82.2%

Clc1ccc(-c2nnc(-c3ccco3)o2)cc1
inactive: EKVX NSCLC 100% | SN12C renal 82.6% | UO-31 renal 84.4% | TK-10 renal 120% | ACHN renal 100% | CAKI-1 renal 73.3% | A498 renal 103% | CCRF-CEM leukemia 87.4% | MOLT-4 leukemia 90.1% | SR leukemia 89.7% | RPMI-8226 leukemia 93.8% | OVCAR-5 ovarian 82.4% | OVCAR-4 ovarian 95.4% | SK-OV-3 ovarian 102% | IGROV1 ovarian 93.8% | OVCAR-3 ovarian 107% | HS 578T breast 107% | NCI/ADR-RES ovarian 104%

COc1ccc(-c2cc(-c3cc(OC)ccc3O)[nH]c(=O)c2C#N)cc1
inactive: EKVX NSCLC 96% | SN12C renal 66.3% | UO-31 renal 44.1% | TK-10 renal 76.1% | ACHN renal 81% | CAKI-1 renal 77.6% | A498 renal 37.5% | CCRF-CEM leukemia 46.3% | SR leukemia 10.1% | RPMI-8226 leukemia 56.4% | OVCAR-8 ovarian 64.3% | OVCAR-5 ovarian 119% | OVCAR-4 ovarian 80.5% | SK-OV-3 ovarian 63.5% | IGROV1 ovarian 71.6% | OVCAR-3 ovarian 27.5% | HS 578T breast 36.6% | NCI/ADR-RES ovarian 52.7%

CN(C)c1ccc(C#Cc2c(F)cccc2Cl)cc1
inactive: EKVX NSCLC 63.5% | SN12C renal 82.2% | UO-31 renal 41.2% | TK-10 renal 96.8% | CAKI-1 renal 82.4% | A498 renal 42.6% | CCRF-CEM leukemia 88.6% | MOLT-4 leukemia 89.4% | SR leukemia 94.3% | RPMI-8226 leukemia 91.3% | OVCAR-8 ovarian 93.2% | OVCAR-5 ovarian 99.2% | OVCAR-4 ovarian 72% | SK-OV-3 ovarian 79% | IGROV1 ovarian 47.2% | OVCAR-3 ovarian 90.6% | HS 578T breast 94.5% | NCI/ADR-RES ovarian 85.3%

O=C1Nc2ccccc2SC1c1ccccc1Cl (stereo not given)
inactive: EKVX NSCLC 95.2% | SN12C renal 108% | UO-31 renal 103% | TK-10 renal 88.7% | ACHN renal 115% | CAKI-1 renal 71.9% | CCRF-CEM leukemia 83.9% | SR leukemia 10.4% | RPMI-8226 leukemia 75% | OVCAR-5 ovarian 98.1% | OVCAR-4 ovarian 80.4% | SK-OV-3 ovarian 114% | IGROV1 ovarian 101% | OVCAR-3 ovarian 83% | HS 578T breast 80.4% | NCI/ADR-RES ovarian 101%

COc1ccc(-c2cncnc2N)cc1OC
active: SK-OV-3 ovarian -40.5%
inactive: SN12C renal 109% | UO-31 renal 101% | ACHN renal 104% | CAKI-1 renal 101% | A498 renal 87.8% | CCRF-CEM leukemia 95.9% | MOLT-4 leukemia 105% | SR leukemia 102% | RPMI-8226 leukemia 96.8% | OVCAR-8 ovarian 105% | OVCAR-5 ovarian 110% | OVCAR-4 ovarian 108% | IGROV1 ovarian 111% | OVCAR-3 ovarian 115% | HS 578T breast 107% | NCI/ADR-RES ovarian 105%

CCN(CC)S(=O)(=O)c1ccc(O)c(NC(=O)c2[nH]c(C)c(C(C)=O)c2CCc2ccc(Cl)cc2)c1
inactive: EKVX NSCLC 78% | SN12C renal 43% | UO-31 renal 23.5% | ACHN renal 36.2% | CAKI-1 renal 56.8% | A498 renal 26% | CCRF-CEM leukemia 62% | SR leukemia 32.5% | RPMI-8226 leukemia 28.3% | OVCAR-8 ovarian 37.5% | OVCAR-5 ovarian 92.7% | OVCAR-4 ovarian 15.2% | SK-OV-3 ovarian 37.8% | IGROV1 ovarian 45.5% | OVCAR-3 ovarian 24.1% | HS 578T breast 49.9% | NCI/ADR-RES ovarian 50.5%

CCOc1ccc2nc(-c3cccc(OCC(=O)NC(C)C)c3)nc(Nc3ccc(-c4cn[nH]c4)cc3)c2c1
active: EKVX NSCLC 9.24% | UO-31 renal -13.3% | ACHN renal 7.49% | MOLT-4 leukemia 5.6% | SR leukemia 0.178% | RPMI-8226 leukemia -18.4% | OVCAR-8 ovarian -22.7% | OVCAR-4 ovarian -60.3% | OVCAR-3 ovarian -3.59% | HS 578T breast -44.5%
inactive: SN12C renal 18.6% | TK-10 renal 47.4% | CAKI-1 renal 27.7% | A498 renal 46.7% | CCRF-CEM leukemia 20.4% | OVCAR-5 ovarian 40.8% | SK-OV-3 ovarian 68.4% | IGROV1 ovarian 20.9% | NCI/ADR-RES ovarian 14.3%

OC(COc1cccc2ccccc12)CN1CCN(c2ccccc2)CC1 (stereo not given)
inactive: EKVX NSCLC 103% | SN12C renal 98.7% | UO-31 renal 82.2% | TK-10 renal 104% | ACHN renal 104% | CAKI-1 renal 47% | A498 renal 95.5% | MOLT-4 leukemia 107% | SR leukemia 130% | OVCAR-8 ovarian 100% | OVCAR-5 ovarian 102% | OVCAR-4 ovarian 91.9% | SK-OV-3 ovarian 93.7% | IGROV1 ovarian 122% | OVCAR-3 ovarian 105% | HS 578T breast 107% | NCI/ADR-RES ovarian 98%

C=C(C=O)[C@@H]1CC=C(C=O)CC1
active: EKVX NSCLC 2.06% | SN12C renal -14.1% | UO-31 renal -41.7% | TK-10 renal -42.2% | ACHN renal -54.9% | CAKI-1 renal -31.7% | CCRF-CEM leukemia -52.7% | SR leukemia -6.52% | RPMI-8226 leukemia -36.6% | OVCAR-5 ovarian -54.5% | SK-OV-3 ovarian 0.713% | IGROV1 ovarian -24.5% | OVCAR-3 ovarian -19.7% | HS 578T breast 6.33% | NCI/ADR-RES ovarian 3.97%
inactive: A498 renal 81.7% | OVCAR-4 ovarian 10.5%

COc1ccc(-c2cc(-c3cc(OC)ccc3OC)[nH]c(=O)c2C#N)cc1
active: A498 renal -1.35%
inactive: EKVX NSCLC 96.5% | SN12C renal 72% | UO-31 renal 64.4% | TK-10 renal 84.9% | ACHN renal 85.3% | CAKI-1 renal 63% | CCRF-CEM leukemia 76.9% | MOLT-4 leukemia 44.3% | SR leukemia 14.2% | RPMI-8226 leukemia 88.6% | OVCAR-8 ovarian 56.6% | OVCAR-5 ovarian 116% | OVCAR-4 ovarian 68.9% | IGROV1 ovarian 53.3% | OVCAR-3 ovarian 21.3% | HS 578T breast 43.5% | NCI/ADR-RES ovarian 34.2%

CN(C)c1ccc(/C=C2\C=C(c3ccccc3)N(CCc3ccccc3)C2=O)cc1
inactive: EKVX NSCLC 46.9% | SN12C renal 89.8% | UO-31 renal 61% | TK-10 renal 88.7% | ACHN renal 57.6% | CAKI-1 renal 76.9% | A498 renal 72.8% | CCRF-CEM leukemia 102% | SR leukemia 23.5% | RPMI-8226 leukemia 93% | OVCAR-8 ovarian 11.7% | OVCAR-5 ovarian 98.7% | SK-OV-3 ovarian 60.9% | IGROV1 ovarian 70.2% | OVCAR-3 ovarian 62.3% | HS 578T breast 19.1% | NCI/ADR-RES ovarian 48.6%
active: OVCAR-4 ovarian -11.6%

O=C1Nc2ccccc2SC1C1SC(=S)N(Cc2ccccc2)C1=O (stereo not given)
active: SR leukemia -12.1% | RPMI-8226 leukemia -21.7% | OVCAR-3 ovarian -5.62%
inactive: EKVX NSCLC 105% | SN12C renal 99.5% | UO-31 renal 73.1% | TK-10 renal 21.8% | ACHN renal 108% | CAKI-1 renal 78.2% | A498 renal 109% | CCRF-CEM leukemia 51.1% | MOLT-4 leukemia 67.3% | OVCAR-5 ovarian 104% | OVCAR-4 ovarian 59.8% | SK-OV-3 ovarian 118% | IGROV1 ovarian 96.5% | HS 578T breast 27% | NCI/ADR-RES ovarian 104%

CN(C)c1ccc(/C=C/c2c(F)cccc2F)cc1
inactive: EKVX NSCLC 76.2% | SN12C renal 98.2% | UO-31 renal 55.6% | ACHN renal 92.7% | CAKI-1 renal 94.6% | A498 renal 77.2% | CCRF-CEM leukemia 101% | MOLT-4 leukemia 97.4% | SR leukemia 93.7% | RPMI-8226 leukemia 95.8% | OVCAR-8 ovarian 99.7% | OVCAR-5 ovarian 104% | OVCAR-4 ovarian 90.3% | SK-OV-3 ovarian 89.3% | IGROV1 ovarian 59.7% | OVCAR-3 ovarian 98% | HS 578T breast 89.9% | NCI/ADR-RES ovarian 92.6%

CC(/C=N/NC(=O)c1cc(-c2ccco2)[nH]n1)=C\c1ccccc1
inactive: EKVX NSCLC 89.2% | SN12C renal 95% | UO-31 renal 96.8% | TK-10 renal 123% | CAKI-1 renal 80.8% | A498 renal 110% | CCRF-CEM leukemia 92.3% | MOLT-4 leukemia 96.6% | SR leukemia 88.7% | RPMI-8226 leukemia 84.7% | OVCAR-5 ovarian 96.9% | OVCAR-4 ovarian 99.6% | SK-OV-3 ovarian 97.4% | IGROV1 ovarian 107% | OVCAR-3 ovarian 107% | HS 578T breast 30.3% | NCI/ADR-RES ovarian 97.8%
